Growth data for 11 molecules are collected here from PubChem BioAssay (NCI).

Each structure is given as a SMILES string. Where “and” joins values, the source holds several entries; their conditions need not be identical. Identical values can stand only once. About 83,000 compounds went through this panel and 20% of them were active in at least one assay; those are over-represented in the sample as a whole.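 For each line, cells grew in 96-well plates with the test compound present at a single concentration for 48 hours.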 Calls of active or inactive are those of the source. How the source made its calls: active means growth percent below 10; inactive means the rest.

Some test systems named below: NCI-H23 lung; NCI-H226 lung; NCI-H322M lung; HOP-62 NSCLC; NCI-H460 lung; HOP-92 NSCLC; NCI-H522 lung; A549/ATCC NSCLC; 786-0 renal; COLO 205 colon.
Assay in all cases: NCI-60 one-dose screen, 48 h (100 = growth as untreated, 0 = no growth, -100 = all killed)
What all share (details): 10 µM unless noted

Regarding `CN(C)C(=O)c1cc2cnc(Nc3ccc(-c4csc5c(=S)cc(N6CCOCC6)oc45)cc3)nc2n1C1CCCC1`, the growth in the assay with NCI-H23 lung is 7.49% (active); in the assay with NCI-H226 lung, 15.8% (inactive); with NCI-H322M lung, 18.4% (inactive); in the assay with HOP-62 NSCLC it was 6.1% (active); in the assay on NCI-H460 lung it was 3.26% (active); with HOP-92 NSCLC, -5.69% (active). Further, the growth in the assay with NCI-H522 lung was 4.24% (active); with A549/ATCC NSCLC, 5.94% (active); in the assay on 786-0 renal it was 9.52% (active); in the assay on COLO 205 colon it was -33.9% (active).
In the case of `COc1ccc(/C=C/C(=O)c2cc3c(N)c(C(=O)Nc4ccccc4)sc3nc2C)cc1`, the growth in the assay with NCI-H23 lung is 28.8% (inactive); in the assay with NCI-H226 lung it was 42.7% (inactive); with NCI-H322M lung it was 35.9% (inactive); in the assay with HOP-62 NSCLC, 32.9% (inactive); in the assay with NCI-H460 lung, -1.05% (active); in the assay on HOP-92 NSCLC it was 40.6% (inactive). The growth with NCI-H522 lung is -17.9% (active); in the assay on A549/ATCC NSCLC, 16.8% (inactive); in the assay with 786-0 renal it was 20.2% (inactive); with COLO 205 colon, -17.4% (active).
With `Cc1n(Cc2ccc3ccccc3c2)c(Cl)c(Cl)[n+]1Cc1ccc2ccccc2c1`, the growth is 25.6% (inactive) in the assay on NCI-H23 lung; 47.1% (inactive) in the assay with NCI-H226 lung; 76.2% (inactive) with NCI-H322M lung; 59.6% (inactive) in the assay with HOP-62 NSCLC; 33.5% (inactive) in the assay on NCI-H460 lung; -11.3% (active) in the assay on HOP-92 NSCLC. Moreover, the growth in the assay on NCI-H522 lung is 16.9% (inactive); in the assay on A549/ATCC NSCLC, 81.4% (inactive); in the assay on 786-0 renal, 50.2% (inactive); in the assay with COLO 205 colon, -46.6% (active).
Turning to `C=C(C)[C@@H]1CC[C@]2(C(=O)N3CCN(C)CC3)CC[C@]3(C)[C@H](CC[C@@H]4[C@@]5(C)CC(CCCNC(C)=O)(CCCNC(C)=O)[C@H](OC(C)=O)C(C)(C)[C@@H]5CC[C@]43C)[C@@H]12`, the growth was 98.2% (inactive) with NCI-H23 lung; 99.1% (inactive) in the assay with NCI-H226 lung; 105% (inactive) in the assay on NCI-H322M lung; 103% (inactive) with HOP-62 NSCLC; 99.5% (inactive) in the assay with NCI-H460 lung; 98.2% (inactive) with HOP-92 NSCLC. In addition, the growth with NCI-H522 lung was 96.3% (inactive); in the assay with A549/ATCC NSCLC, 102% (inactive); in the assay with 786-0 renal it was 99.8% (inactive); in the assay on COLO 205 colon, 106% (inactive).
Regarding `Cn1cc(-c2csc(-c3c[nH]c4ccc(F)cc34)n2)c2cnccc21`, the growth in the assay with NCI-H23 lung is 49.3% (inactive); with NCI-H226 lung it was 52% (inactive); in the assay on NCI-H322M lung, 15.4% (inactive); with HOP-62 NSCLC, -55.1% (active); in the assay with NCI-H460 lung it was -54.3% (active); in the assay on HOP-92 NSCLC, -47% (active). The growth in the assay on NCI-H522 lung is -78.5% (active); in the assay with A549/ATCC NSCLC, 5.33% (active); in the assay with 786-0 renal it was -94.5% (active); with COLO 205 colon, -93.2% (active).
Take `CCN(CC)/C([O-])=c1\cccc\c1=C1\N=C(c2ccccc2)N=C1[n+]1ccc(-c2ccccc2)cc1`: the growth in the assay with NCI-H23 lung was 103% (inactive); in the assay with NCI-H226 lung, 94.4% (inactive); in the assay on NCI-H322M lung, 100% (inactive); with HOP-62 NSCLC, 97.1% (inactive); in the assay with NCI-H460 lung, 103% (inactive); in the assay with HOP-92 NSCLC, 86.7% (inactive). In addition, the growth with NCI-H522 lung is 21% (inactive); with A549/ATCC NSCLC, 97.9% (inactive); in the assay on 786-0 renal it was 94.2% (inactive); in the assay on COLO 205 colon, 108% (inactive).
As to `CCN1C(=O)N(c2ccccc2)C2NC(=S)N(/N=C/C=C/c3ccccc3)C21` (stereo not given), the growth is 21.1% (inactive) in the assay on NCI-H23 lung; 2.92% (active) in the assay on NCI-H226 lung; 50.4% (inactive) in the assay on NCI-H322M lung; 37.9% (inactive) in the assay on HOP-62 NSCLC; 8.06% (active) in the assay on NCI-H460 lung; 28.8% (inactive) in the assay on HOP-92 NSCLC. For the same molecule, the growth was 14.8% (inactive) in the assay with NCI-H522 lung, 24.9% (inactive) with A549/ATCC NSCLC, 37.2% (inactive) with 786-0 renal and -8.16% (active) in the assay on COLO 205 colon.
As to `Cc1ccc(-c2nc3nc(-c4ccc(Cl)cc4)nc(N4CCCNCC4)c3o2)cc1`, the growth was 96.4% (inactive) in the assay with NCI-H23 lung; 111% (inactive) in the assay with NCI-H226 lung; 17.4% (inactive) in the assay on NCI-H322M lung; 97.6% (inactive) in the assay with HOP-62 NSCLC; -81.6% (active) in the assay with NCI-H460 lung; 83.6% (inactive) in the assay with HOP-92 NSCLC. Moreover, the growth with NCI-H522 lung was 62.2% (inactive); in the assay on A549/ATCC NSCLC, -81.6% (active); with 786-0 renal, -82.9% (active); in the assay with COLO 205 colon it was -66.4% (active).
For the molecule `CC(C)(C)c1cc(NC(=O)Nc2ccc(-c3cn4c(n3)sc3cc(OCCN5CCOCC5)ccc34)cc2)no1`, the growth in the assay on NCI-H23 lung was 23.9% (inactive) and 42.6% (inactive); in the assay with NCI-H226 lung it was 17.8% (inactive); in the assay on NCI-H322M lung, 34.9% (inactive) and 54.5% (inactive); in the assay on HOP-62 NSCLC it was 35.7% (inactive) and -26.2% (active); in the assay on NCI-H460 lung, -10.7% (active) and 10.4% (inactive); with HOP-92 NSCLC it was -2.21% (active) and -1.85% (active). The growth in the assay with NCI-H522 lung is -3.14% (active) and 10.6% (inactive); in the assay on A549/ATCC NSCLC it was 28.3% (inactive) and 17.3% (inactive); with 786-0 renal, -9.92% (active) and 7.85% (active); in the assay with COLO 205 colon, 10.7% (inactive) and -43.9% (active).
In the case of `CN(C)CCCn1c2nc(=O)[nH]c(=O)c-2nc2cc(Cl)c(Cl)cc21`, the growth is 109% (inactive) with NCI-H23 lung; 105% (inactive) in the assay with NCI-H226 lung; 69.1% (inactive) in the assay with NCI-H322M lung; 117% (inactive) in the assay on HOP-62 NSCLC; 107% (inactive) in the assay on NCI-H460 lung; 88.3% (inactive) in the assay with HOP-92 NSCLC. In addition, the growth was -23.7% (active) in the assay with NCI-H522 lung, 99% (inactive) in the assay with A549/ATCC NSCLC, 103% (inactive) in the assay with 786-0 renal and 4.28% (active) in the assay on COLO 205 colon.
Turning to `O=C(CCl)N(O)c1ccc(/C=C/c2ccccc2)cc1`, the growth in the assay with NCI-H23 lung is 70.7% (inactive) and 74.2% (inactive); in the assay on NCI-H226 lung, 56.9% (inactive); in the assay on NCI-H322M lung it was 99.5% (inactive) and 91.5% (inactive); in the assay on HOP-62 NSCLC, 96.5% (inactive); in the assay on NCI-H460 lung it was 85.4% (inactive) and 73% (inactive); in the assay with HOP-92 NSCLC it was 81.8% (inactive). For the same molecule, the growth in the assay with NCI-H522 lung was 61.5% (inactive) and 30.4% (inactive); in the assay on A549/ATCC NSCLC, 90.3% (inactive) and 65% (inactive); in the assay on 786-0 renal it was 84% (inactive) and 78.3% (inactive); in the assay with COLO 205 colon, 92.9% (inactive) and 83.1% (inactive).
